JMJD2A Tudor – inhibitors of human JMJD2A Tudor domain; O75164; AlphaScreen JMJD2A-Tudor / H3K4me3 peptide binding; Potency, µM (highest dose often 114 µM), actives largely listed as inhibitors; 390,000 tested, 4.4% active; note: nearly all actives have a fitted effect of over 50% in size
Target sequence (O75164 whole entry, looked up, the tested form may be a part): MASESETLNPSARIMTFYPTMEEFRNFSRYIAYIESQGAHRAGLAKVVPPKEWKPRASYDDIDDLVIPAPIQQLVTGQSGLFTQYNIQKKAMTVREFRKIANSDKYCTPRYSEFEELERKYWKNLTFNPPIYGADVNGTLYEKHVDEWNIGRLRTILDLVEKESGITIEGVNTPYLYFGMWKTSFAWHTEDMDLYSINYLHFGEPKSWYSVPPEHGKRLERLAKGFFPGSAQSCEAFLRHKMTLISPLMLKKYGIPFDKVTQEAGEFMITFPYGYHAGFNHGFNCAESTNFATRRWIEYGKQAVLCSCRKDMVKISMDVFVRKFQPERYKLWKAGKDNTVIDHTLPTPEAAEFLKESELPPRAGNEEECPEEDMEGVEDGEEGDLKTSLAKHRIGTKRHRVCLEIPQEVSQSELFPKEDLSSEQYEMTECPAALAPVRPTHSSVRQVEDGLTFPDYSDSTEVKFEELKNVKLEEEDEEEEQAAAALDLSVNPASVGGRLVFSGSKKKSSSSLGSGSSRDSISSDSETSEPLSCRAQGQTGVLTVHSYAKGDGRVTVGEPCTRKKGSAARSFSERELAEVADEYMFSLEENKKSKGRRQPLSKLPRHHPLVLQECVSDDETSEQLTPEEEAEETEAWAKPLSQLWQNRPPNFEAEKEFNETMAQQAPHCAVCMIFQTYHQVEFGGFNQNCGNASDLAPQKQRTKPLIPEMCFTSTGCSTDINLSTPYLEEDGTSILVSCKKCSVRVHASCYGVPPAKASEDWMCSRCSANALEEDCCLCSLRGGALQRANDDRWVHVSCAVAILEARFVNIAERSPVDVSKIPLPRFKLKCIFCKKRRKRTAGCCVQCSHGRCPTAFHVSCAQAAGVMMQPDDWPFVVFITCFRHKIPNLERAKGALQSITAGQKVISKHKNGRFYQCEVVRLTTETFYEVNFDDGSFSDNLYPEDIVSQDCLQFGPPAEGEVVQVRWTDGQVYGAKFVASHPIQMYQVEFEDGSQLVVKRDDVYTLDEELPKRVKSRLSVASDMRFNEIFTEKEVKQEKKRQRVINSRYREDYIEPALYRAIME
BAZ2B block – blocks human BAZ2B; Potency, µM (top dose mostly 114 µM), actives largely listed as inhibitors; AlphaScreen BAZ2B-H3K14Ac peptide displacement; 360,000 tested, 4.4% active; Q9UIF8; AID 504333; note: nearly all actives have a fitted effect of over 60% in size
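Compounds, titrated to a top concentration of 110 uM, were incubated 30 min at room temperature with preformed BAZ2B/acetyl-K14 H3 peptide complex (50 nM each). Proximity signal was measured by AlphaScreen after 20 min with beads.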
HP1b binding inh – blocks HP1-beta chromodomain binding to methylated histone tails | Potency, µM (top dose mostly 114 µM), most hits filed as inhibitors | P83916 | 390,000 tested, 0.56% active | AID 540317 | AlphaScreen HP1-beta / biotin-H3K9me3 peptide binding; note: nearly all actives have a fitted effect of over 70% in size
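HP1-beta protein (50 nM final) preincubated 30 min at room temperature with biotinylated H3(1-18)K9me3 peptide (50 nM) in PBS pH 7.4, 0.01% Tween-20, then compound added for 30 min. AlphaScreen streptavidin donor/nickel chelate acceptor beads (10 ug/mL final), 30 min dark, luminescence read.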
PLK1 PBD block – inhibitors of human PLK1 polo-box domain binding. 360,000 tested, 2.8% active. P53350. Plk1 PBD binding of FITC phosphopeptide, fluorescence polarization. Potency, µM, most hits filed as inhibitors; note: series mostly up to about 57 µM; nearly all actives have a fitted effect of over 65% in size
G9a inh – G9a (human) methyltransferase inhibition. Q96KQ7. G9a H3K9 monomethylation, AlphaScreen, 2 h. Potency, µM (top dose mostly 102 µM), hits mostly inhibitors. 350,000 tested, 8.8% active; note: nearly all actives have a fitted effect of over 75% in size
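Methyltransferase reactions run at room temperature for 2 h (20 nM enzyme, 500 nM biotin-H3K9 peptide, 20 uM SAM) after a 15 min compound preincubation; product detected by AlphaScreen beads and anti-H3K9me1 antibody.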
PI5P4K alpha inh – inhibitors of human PI5P4K alpha; PI5P4Kalpha enzyme, ADP-Glo luminescence, 60 min; active compounds read low; AID 652105; max response, %; P48426; 330,000 tested, 1.2% active; active = max response of -50% or lower; inconclusive = between -30% and -50%; inactive = -30% or higher; note: value at the top dose of about 77 µM
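Controls without substrate or without enzyme flank wells where PI5P4Kalpha converts substrate using 5 microM ATP (final). Incubation lasts 60 minutes at room temperature; ADP formed is read by ADP-Glo luminescence.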
Numbers stand for hits; 0 = inactive; ? = inconclusive; - = no result given; [ ] = remark or other dose. An excerpt weighted towards active compounds, which were near 12% of everything screened. Unless noted, calls come from the whole dose curve; as a rule, active = well fitted curve in the direction sought with a large enough effect; inconclusive = small, poorly fitted or top-dose-only effect, or another doubt; inactive = no such curve, though single readings can be large; an effect the other way counts as inactive or inconclusive.

SMILES	JMJD2A Tudor	BAZ2B block	HP1b binding inh	PLK1 PBD block	G9a inh	PI5P4K alpha inh
O=C(Cc1ccccc1)NCc1n[nH]c(=S)n1-c1ccccc1	0[11.4 µM]	0	?	27µM	?	0
COc1ccc(O)c(/C=N/NC(=O)c2ccc(OCc3cccc(Br)c3)cc2)c1	35.5µM	?	0	0	0[2.33 µM]	-
Cc1cc2ccccn2c1C(=O)c1ccc(NN)c([N+](=O)[O-])c1	39.8µM	17.8µM	31.6µM	0	10µM	0
Cc1cc(C)cc(NC(=O)C2CCCN(C(=O)c3cnn(-c4ccccc4)c3-n3cccc3)C2)c1 (centres undefined)	0	0	0	-	0	-
O=C1CCC(C(=O)OCC(=O)N2N=C3/C(=C\c4ccccc4)CCCC3C2c2ccccc2)N1 (centres undefined)	?	-	0	0	-	0
CC1CCN(c2ccc(NC(=S)NC(=O)c3ccco3)cc2)CC1	?	8.9µM	0	0	0[12.7 µM]	0
COc1ccc(COc2cc(-c3cccc(OC)c3)nc3ccc(N)cc23)cc1	?	?	0	0	45µM	0
O=C(NC1CCCCC1)c1c2c(nc3ccccc13)CCC2	0	50µM	0	0	?	?
C[C@H](NC(=O)C1CCN(S(=O)(=O)c2ccccc2)CC1)C(=O)NCc1ccc(Cl)cc1Cl	0	0	0	0	0	0
CCC(Cc1ccccc1)OC(=O)c1ccccc1C(=O)O (centres undefined)	0	-	0	0	-	0
C/C=C/C(=O)OCC(=O)Nc1ccc(OC)c(Cl)c1	0	0	0	0	0	0
CC(Oc1ccc(F)cc1)C(=O)Nc1nc(-c2ccc(F)cc2)ns1 (centres undefined)	0	0	0	-	0	-
Cn1c(C(=O)NCCCN2CCOCC2)cc2c(=O)n(C)c3ccccc3c21	0	0	0	0	?	0
Oc1c(C(c2ccccc2F)N2CCOCC2)sc2nc(-c3ccco3)nn12 (centres undefined)	0	0	0	-	0	-
O=C(O)CS(=O)CC(=O)Nc1cccc(C(F)(F)F)c1 (centres undefined)	0	?	0	0	-	0
Cc1ccc(/C(O)=C2\C(=O)C(=O)N(c3cc(C)on3)C2c2cccc(Cl)c2)cc1 (centres undefined)	0	0	0	0	45µM	0
Cc1n[nH]c(=O)c2c(NC(=O)CSc3nnc(-c4ccco4)n3C)oc(C)c12	0	0	0	0	?	0
COc1ccc(NC(=O)C2CCCN(C(=O)c3cnn(-c4ccccc4)c3-n3cccc3)C2)cc1 (centres undefined)	0	0	0	-	0	-
O=C1/C(=C/c2cccs2)NC(=S)N1C1CC1	39.8µM	0	0	0	39.8µM	0
C=CCn1c(SCC)nc2ccccc2c1=O	0	-	0	-	-	-
COc1cc(/C=C2\SC(=Nc3ccc(O)cc3)NC2=O)cc(OC)c1OC	0	0	0	0	-	0
Clc1ccccc1-c1nnc2sc(-c3ccc4c(c3)OCO4)nn12	?	0	?	4.7µM	1.8µM	-
N#C/C(=C\c1ccc(-c2ccccc2Cl)o1)C(=O)Nc1nc2ccccc2s1	0	0	0	0	0	0
CN(C)N(C(=O)c1cc(-c2cccs2)nn1-c1ccccc1)C1CCS(=O)(=O)C1 (centres undefined)	0	0	0	0	17.8µM	0
CCOC(=O)C1=C(N)OC(C)=C(C#N)C1c1ccco1 (centres undefined)	0	0	0	0	0	0
SMILES	JMJD2A Tudor	BAZ2B block	HP1b binding inh	PLK1 PBD block	G9a inh	PI5P4K alpha inh
O=C(N/N=C/c1ccncc1)c1ccccn1	0	50µM	0	0	2µM	0
CCCCOc1ccc(C(=O)Nc2sc3c(c2C(=O)OCC)CCCCC3)cc1	0	0	0	-	0	-
COc1ccc(N2CCN(CCCNC(=O)c3nnc(Cc4ccccc4Cl)o3)CC2)cc1	50µM	35µM	?	-	13µM	-
CC1(c2ccccc2)CC(C)(C)N2C(=O)C(=O)c3cccc1c32 (centres undefined)	?	28.2µM	0	0	?	0
O=C(Nc1ncc(Br)s1)C(Cc1ccccc1)n1cccc1 (centres undefined)	?	44.7µM	0	0	44.7µM	0
CC(C)(C)OC(=O)NCCCCCNC(=O)c1[nH]cnc1C(=O)Nc1ccon1	0	56µM	0	0	0[0.501 µM]	0
COC(=O)[C@@]1(C)CCC[C@@]2(C)c3ccc(O)c(C(C)C)c3CCC21 (some centres undefined)	-	-	-	-	0[2.33 µM]	-
CN(C)c1ccc(N2CN=C3SCC(=O)N3C2)cc1	50.1µM	25.1µM	56.2µM	0	?	0
O=C(C1CCN(Cc2ccc(F)cc2)CC1)N(CCc1ccccc1)Cc1ccccc1	6.3µM	?	?	0	13µM	0
O=C(Nc1ccc(O)c2c(=O)cc(-c3ccccc3Cl)oc12)c1cc(Cl)cc(Cl)c1	0	-	0	-	-	-
Cc1cccc(-c2nc3c4ccccc4nc(N4CCN(c5cccc(Cl)c5)CC4)n3n2)c1	0	0	0	-	0	-
Brc1ccc([C@H]2CN3CCSC3=N2)cc1	6.3µM	-	?	0	?	0
NC(=O)[C@@H]1CCCNc2c(I)cc([N+](=O)[O-])cc2C(=O)N[C@@H](CO)C(=O)NCC(=O)N1	0	0	0	0	79µM	0
Cc1ccc(S(=O)(=O)/C(C#N)=C/c2c(N3CCN(C)CC3)nc3c(C)cccn3c2=O)cc1	?	?	0	0	44.7µM	0
COc1ccc(CNC(=O)Nc2cccs2)cc1OC	0	0	0	?	13µM	0
Cc1nc2c(C(=O)NC(C)c3ccccc3)cnn2c(C)c1Cc1ccccc1 (centres undefined)	0	0	0	-	0	-
COc1cc(O)c(C(CCN2CCN(c3ccccc3)CC2)c2cc(OC)c(OC)c(OC)c2)c(OC)c1 (centres undefined)	39.8µM	?	?	0	0	0
CNc1ccc(C(=O)N2CCN(S(=O)(=O)c3ccc4c(c3)OCCCO4)CC2)cc1[N+](=O)[O-]	0	0	0	0	0	0
Cc1ccc(OCC(=O)Nc2ccc(S(=O)(=O)Nc3ncccn3)cc2)c(C(C)(C)C)c1	0	0	0	-	14.1µM	-
COc1ccccc1-c1nnc(SCC(=O)Nc2oc(C)c3c(C)n[nH]c(=O)c23)n1C	0	0	0	0	5µM	0
COc1cc(C)c(CN2CCC(Cc3ccccc3)CC2)cc1C	28µM	56µM	0	0	-	0
COc1ccc(CNC(=O)Cn2ncn3nc(-c4cccs4)cc3c2=O)cc1	0	0	0	-	?	-

Screening results (PubChem BioAssay)
